{"source": "PubChem BioAssay (NCI)", "note": "About 79,000 compounds went through this panel and 15% of them were active in at least one assay; those are over-represented in the sample as a whole. Activity calls are given as the source filed them. Cut-off read from the data, not from the text of the source: active = growth inhibition above about 70%; inactive = the rest."}
{"test": "NCI Yeast Anticancer Drug Screen. Data for the mec2-1 strain (AID 157)", "conditions": "S. cerevisiae mec2-1 strain, at 50.0 µM, active compounds read high", "experimental": "Growth inhibition of yeast strains with defined genetic alterations is measured as a screen for potential anti-cancer activity. Selected strains with alterations in DNA damage repair or cell cycle control were exposed to compounds and growth inhibition was measured relative to vehicle treated controls. The strain used in this assay is mec2-1"}
{"smiles": "CCCOP1(=O)C=C(C)C(Cl)=C(C)C1", "note": "(stereo not given)", "growth inhibition": "-4.6% (inactive)"}
{"smiles": "C1C[N-]CC[N-]1.C1C[N-]CC[N-]1.N#CS.[Ni+2]", "growth inhibition": "5.65% (inactive)"}
{"smiles": "CCCCCCCCCCCCCCCC[As](=O)(O)CCCCCCCCCCCCCCCC", "growth inhibition": "13.7% (inactive)"}
{"smiles": "O=C(O)CCCC(=O)CCCC(=O)O", "growth inhibition": "4.35% (inactive)"}
{"smiles": "[CH3][Sn]([CH3])([n]1cnc(N)nc1=O)[n]1cnc(N)nc1=O", "growth inhibition": "0% (inactive)"}
{"smiles": "[Cl][Ni][Cl].[NH-]CCN1CC1.[NH-]CCN1CC1", "growth inhibition": "19.4% (inactive)"}
{"smiles": "COc1ccc(N2C(=O)C3C4c5ccccc5C(C3C2=O)[n+]2ccccc24)cc1", "note": "(stereo not given)", "growth inhibition": "-14.1% (inactive)"}
{"smiles": "O=C(CC(=O)C(F)(F)F)c1ccco1.[Co]", "growth inhibition": "-17.2% (inactive)"}
{"smiles": "CC(=O)Nc1ccc([As](=O)(O)O)cc1[N+](=O)[O-]", "growth inhibition": "-12.3% (inactive)"}
{"smiles": "NC(N)=Nc1nn[nH]n1", "growth inhibition": "-8.25% (inactive)"}
{"smiles": "O=NN1CCN(N=O)CC1", "growth inhibition": "-0.6% (inactive)"}
{"smiles": "C[N+](C)(C)CC1CCC/C1=N/O", "note": "(stereo not given)", "growth inhibition": "13.4% (inactive)"}
{"smiles": "O=C(Cl)c1ccc[nH]1", "growth inhibition": "-13.9% (inactive)"}
{"smiles": "CCCc1ccc(CCN)cc1", "growth inhibition": "-9% (inactive)"}
{"smiles": "COc1cc2c(cc1O)CC1c3c(cc(O)c(OC)c3-2)CCN1C", "note": "(stereo not given)", "growth inhibition": "-8.45% (inactive)"}
{"smiles": "CCC(N)CBr", "note": "(stereo not given)", "growth inhibition": "1.7% (inactive)"}
{"smiles": "O=C1NC(=O)C(Cc2cccc(Cl)c2)C(=O)N1", "growth inhibition": "-6.9% (inactive)"}
{"smiles": "O=C(O)C(=O)O.[Co].[NH-]CC[NH-].[NH-]CC[NH-]", "growth inhibition": "13.4% (inactive)"}
{"smiles": "CS(=O)(=O)c1ccc(COP(N)(=O)N(CCCl)CCCl)cc1", "note": "(stereo not given)", "growth inhibition": "-8.05% (inactive)"}
{"smiles": "c1ccc(P2c3ccccc3Oc3ccccc32)cc1", "growth inhibition": "7.3% (inactive)"}
{"smiles": "Cc1cc(Nc2ccc(N(CCCl)CCCl)cc2)c(C)cc1O", "growth inhibition": "10% (inactive)"}
{"smiles": "O=C(Nc1cccc(S(=O)(=O)F)c1)c1cccc([N+](=O)[O-])c1", "growth inhibition": "94.8% (active)"}
{"smiles": "C1CN2CCOC2O1", "growth inhibition": "15.2% (inactive)"}
{"smiles": "Nc1cc(S(=O)(=O)O)cc2cc(S(=O)(=O)O)c(N=Nc3ccc([As]=O)cc3)c(O)c12", "note": "(stereo not given)", "growth inhibition": "15.3% (inactive)"}
{"smiles": "CC1CC(C)(C)[N+](C)(CCC(C(N)=O)(c2ccccc2)c2ccccc2)C1", "note": "(stereo not given)", "growth inhibition": "-5.15% (inactive)"}
{"smiles": "O=C1NCCCC1(Cl)Cl", "growth inhibition": "-1.25% (inactive)"}
{"smiles": "C=CCc1cc(OC)c2c(c1OC)OCO2", "growth inhibition": "8.95% (inactive)"}
{"smiles": "O=C(NCC(O)CO)c1c([N+](=O)[O-])ccc(N(CCCl)CCCl)c1[N+](=O)[O-]", "note": "(stereo not given)", "growth inhibition": "-9.85% (inactive)"}
{"smiles": "COc1ccccc1-n1c(C)nc2ccccc2c1=O", "growth inhibition": "-19.6% (inactive)"}
{"smiles": "CC1=CC2=C(C)C3(CC3)[C@@](C)(O)C(=O)C2=C1", "growth inhibition": "14.3% (inactive)"}
{"smiles": "CN(C)CCNC(=O)c1cccc(COC(=O)N(CCCl)CCCl)c1[N+](=O)[O-]", "growth inhibition": "-2.4% (inactive)"}
{"smiles": "CNC(Cc1ccccc1)c1cccc(OC)c1O", "note": "(stereo not given)", "growth inhibition": "-25.6% (inactive)"}
{"smiles": "C[Si](C)(C)[C@@]1([Se]c2ccccc2)CC[C@@H]1C(=O)c1ccccc1", "growth inhibition": "-26.4% (inactive)"}
{"smiles": "O=C(O)C(F)F", "growth inhibition": "-1.2% (inactive)"}
{"smiles": "[Cl][Co][Br].[NH-]CC[NH-].[NH-]CC[NH-]", "growth inhibition": "3.95% (inactive)"}
{"smiles": "COc1ccc(CCN)c(OC)c1", "growth inhibition": "2.8% (inactive)"}
{"smiles": "CC(=O)Nc1nc2c(ncn2C2OCC(OC(C)=O)C(OC(C)=O)C2OC(C)=O)c(=O)[nH]1", "note": "(stereo not given) (tested in a mixture with another compound)", "growth inhibition": "-4.35% (inactive)"}
{"smiles": "COC[n+]1cccc(C2CCC[N+]2(C)C)c1", "note": "(stereo not given)", "growth inhibition": "1.25% (inactive)"}
{"smiles": "[Cl][Hg][c]1ccccc1N=Nc1ccccc1", "growth inhibition": "98.5% (active)"}
{"smiles": "O=[N+]([O-])c1cc([As](=O)(O)O)ccc1S(=O)(=O)O", "growth inhibition": "7.65% (inactive)"}
